Bioassay records: PubChem BioAssay, National Center for Advancing Translational Sciences (NCATS)
The entries come from a sample that favours hits as a whole.
HT1080 IDH1KD tx = kills HT-1080 cells with IDH1 knockdown; HT-1080 IDH1 knockdown viability, ATP luminescence, 48 h; Potency, µM (doses to about 46.1 µM), inactives show at the top dose activity, negative = toxicity, hits mostly cytotoxic; actives 2% (n = 360,000); AID 686971;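 note: potency is the fitted concentration of half-maximal effect; 0% = DMSO wells and -100% = cell-free medium wells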
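HT-1080-IDH1KD cells (IDH1 knocked down), 750/well in RPMI with 5% FBS, treated with compound 48 h at 37 degrees C. Viability by CellTiter-Glo luminescence, normalised to DMSO and no-cell wells; concentration-response curves classed.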
ALOX12 inh = inhibitors of human 12S-lipoxygenase ALOX12; P18054; purified 12hLO, xylenol orange hydroperoxide absorbance; Potency, µM (doses to about 108 µM), without a hit: at the top dose activity change, negative = inhibition, most hits filed as inhibitors; AID 1671190; actives 1.1% (n = 580,000); note: potency is the fitted concentration of half-maximal effect
Target sequence (P18054 whole entry, looked up): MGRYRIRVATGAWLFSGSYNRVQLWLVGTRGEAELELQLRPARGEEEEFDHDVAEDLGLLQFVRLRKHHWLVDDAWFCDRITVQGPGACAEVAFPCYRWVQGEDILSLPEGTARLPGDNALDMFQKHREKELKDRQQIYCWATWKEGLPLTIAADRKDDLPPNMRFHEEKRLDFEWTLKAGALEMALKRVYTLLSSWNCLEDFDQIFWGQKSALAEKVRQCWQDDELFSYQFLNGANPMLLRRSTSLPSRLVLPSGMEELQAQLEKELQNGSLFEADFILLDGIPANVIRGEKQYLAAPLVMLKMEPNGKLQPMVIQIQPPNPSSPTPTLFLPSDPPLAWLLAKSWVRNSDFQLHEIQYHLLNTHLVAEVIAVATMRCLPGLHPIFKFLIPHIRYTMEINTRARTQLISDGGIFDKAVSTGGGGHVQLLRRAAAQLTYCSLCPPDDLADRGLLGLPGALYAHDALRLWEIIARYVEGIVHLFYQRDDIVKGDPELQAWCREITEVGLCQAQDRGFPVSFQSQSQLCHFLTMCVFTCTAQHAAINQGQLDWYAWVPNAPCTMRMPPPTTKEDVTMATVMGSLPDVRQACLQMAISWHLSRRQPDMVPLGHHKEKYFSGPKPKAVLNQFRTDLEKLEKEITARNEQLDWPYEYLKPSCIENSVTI
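Purified human 12hLO (150 nM final) in 25 mM Hepes, 0.01% Triton X-100, pH 7.0 was preincubated 15 min at room temperature with compound. Then 40 uM arachidonic acid was added, 30 min. Hydroperoxide was read by Fe-XO absorbance ratio 573/405 nm.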
IL-1B inflam inh = blocks inflammasome-driven IL-1 beta release; THP-1 LPS/ATP IL-1B secretion, AlphaLISA, 16 h; stronger effect = lower value; AID 743279; activity change, % at 57.5 µM; actives 4.7% (n = 360,000); in the data active = activity change below about -50%; inconclusive = mostly about -30% to -49%
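Secreted IL-1B measured by AlphaLISA bead assay after 16 h compound exposure of THP-1 cells; compounds (final up to 57.5 uM) added 1 h before LPS (250 ng/mL) and ATP (1.25 mM) stimulation; lower signal means less secretion.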
TDP1 cell CPT = growth inhibition of DT40 Tdp1-/-;hTDP1 cells with camptothecin (screen for TDP1 inhibitors) | chicken DT40 Tdp1-/-;hTDP1 cells + 20 nM CPT, ATP luminescence, 48 h | Potency, µM (highest dose often 46.2 µM), inactives show top-dose activity change, negative = growth inhibition, hits mostly inhibitors | actives 12% (n = 420,000); note: potency is the fitted concentration of half-maximal effect; nearly all actives have a fitted effect of over 55% in size
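Cell growth measured by CellTiter-Glo luminescence after a minimum 48 h, 37 C compound exposure with 20 nM CPT in Tdp1-knockout DT40 cells stably expressing hTDP1, seeded 400/well; qHTS titration format.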
HT1080-NT tox = kills 2HG-producing HT-1080-NT fibrosarcoma cells. HT-1080-NT fibrosarcoma viability, CellTiter-Glo ATP luminescence, 48 h. Potency, µM (doses to about 46.1 µM), for the others: at the top dose activity, negative = less viability, actives largely listed as cytotoxic. actives 1.6% (n = 360,000). AID 686970;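 note: NT is the 2HG producing partner of a matched IDH1 knockdown line; potency is the fitted concentration of half-maximal effect; 0% = DMSO-treated cells and -100% = media-only wells without cells; nearly all actives have a fitted effect of over 55% in size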
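Toxicity toward the 2HG-producing NT line was scored as %Activity, normalised to DMSO and no-cell wells, from CellTiter-Glo luminescence after 48 hours' treatment.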
DT40 TDP1 no CPT = qHTS for Inhibitors of human tyrosyl-DNA phosphodiesterase 1 (TDP1): qHTS in cells in absence of CPT; DT40 Tdp1-/- hTDP1 cells, no CPT, ATP luminescence, 48 h; Potency, µM (top dose mostly 46.2 µM), without a hit: top-dose activity change, negative = growth inhibition, hits mostly inhibitors; actives 15% (n = 420,000); AID 686978, 2013; note: potency is the fitted concentration of half-maximal effect; nearly all actives have a fitted effect of over 55% in size
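Camptothecin absent (DMSO only). Human TDP1-complemented DT40 knockout cells, 400 cells/well, 37 °C for minimum 48 hr; ATP measured via CellTiter-Glo, 30 min dark incubation, luminescence.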
Numbers without * were called inactive; [ ] = dose if it differs, or a comment. Unless noted, calls come from the whole dose curve; as a rule, active = well fitted curve in the direction sought with a large enough effect; inconclusive = small, poorly fitted or top-dose-only effect, or another doubt; inactive = no such curve, though single readings can be large; an effect the other way counts as inactive or inconclusive. Unless noted, % is set by controls: 0 for no effect and ±100 for the full control effect.

Screening COc1ccc(OC)c(C(=O)NC(CC(N)=O)c2ccc(NCCOc3ccccc3)c([N+](=O)[O-])c2)c1 (stereo not drawn) returned HT1080 IDH1KD tx 0%, ALOX12 inh -14%, IL-1B inflam inh -3, TDP1 cell CPT inconclusive, HT1080-NT tox 6% and DT40 TDP1 no CPT inconclusive.
Screening N#Cc1cccc(-c2ccnc(N[C@H]3CO[C@H]4[C@@H]3OC[C@@H]4NC(=O)c3ccccc3)n2)c1 returned ALOX12 inh 36%[176 µM].
`Cc1cc(C)c(Nc2ncnc3c2cnn3C)c(C)c1` gave ALOX12 inh -55%, TDP1 cell CPT 21µM* and DT40 TDP1 no CPT 16µM*.
O=C(Nc1cccc(F)c1)Nc1ccnn1C1CCN(C(=O)C2CCC2)CC1 was read as ALOX12 inh -2%.
CCOC(=O)C1=CCN(S(=O)(=O)c2ccc(C)cc2)C1c1cccc(Br)c1 (stereo not drawn) was read as HT1080 IDH1KD tx inconclusive, ALOX12 inh -24%, IL-1B inflam inh -18, TDP1 cell CPT 16µM*, HT1080-NT tox -26% and DT40 TDP1 no CPT inconclusive.
`Cc1ccc(C)c(NC(=O)CSc2nc3c([nH]c4ccccc43)c(=O)n2-c2ccc(F)cc2)c1` gave ALOX12 inh -19%, TDP1 cell CPT 15µM* and DT40 TDP1 no CPT 13µM*.
For Fc1c(F)c(C(F)(F)F)c(F)c(F)c1N/N=C\c1cccs1 the results were HT1080 IDH1KD tx 3%[9.24 µM], ALOX12 inh inconclusive, IL-1B inflam inh -74*, TDP1 cell CPT 16µM*, HT1080-NT tox inconclusive and DT40 TDP1 no CPT 18µM*.
Screening Cc1ccccc1C(=O)N1CCN(c2ccc(NC(=O)c3cccc(OC(C)C)c3)cc2)CC1 returned HT1080 IDH1KD tx 11%, ALOX12 inh 0%, IL-1B inflam inh -1, TDP1 cell CPT 3.7µM*, HT1080-NT tox 0% and DT40 TDP1 no CPT 3.3µM*.
`O=C(CN1CCOc2ccccc21)N1CCN(c2cccc(Cl)c2)CC1` gave HT1080 IDH1KD tx -10%, ALOX12 inh 2%, IL-1B inflam inh inconclusive, TDP1 cell CPT inconclusive, HT1080-NT tox -1% and DT40 TDP1 no CPT 29µM*.
`CCOc1ccccc1CNC(=O)c1ccc(NC(=O)N2CC(C)Sc3ccccc32)cc1` (stereo not drawn) gave ALOX12 inh 0%, TDP1 cell CPT 13µM* and DT40 TDP1 no CPT 7.3µM*.
For O=C(O)c1ccc(N/N=C/c2ccc(C(F)(F)F)cc2)cc1 the results were HT1080 IDH1KD tx -10%, ALOX12 inh inconclusive, IL-1B inflam inh 57, TDP1 cell CPT 2%, HT1080-NT tox -9% and DT40 TDP1 no CPT 6%.
For COc1ccc(C(=O)C2CCCN(Cc3cccn3-c3ccccn3)C2)c(OC)c1 (stereo not drawn) the results were HT1080 IDH1KD tx 15µM*, ALOX12 inh -2%, IL-1B inflam inh -93*, TDP1 cell CPT 8.2µM*, HT1080-NT tox 6.5µM* and DT40 TDP1 no CPT 6.5µM*.
`CC(C)NC(=O)N1Cc2ccccc2OC2(CCN(C(=O)CCC(=O)O)CC2)C1` gave ALOX12 inh 13%[6.33 µM].
`Nc1nccnc1C(=O)NCc1ccc(COCC(F)(F)F)cc1` gave ALOX12 inh -4%.
COc1cc2c(cc1OC)C(c1ccc(Br)cc1)NC(=O)C2 (stereo not drawn) was read as HT1080 IDH1KD tx -4%, ALOX12 inh -23%, IL-1B inflam inh -71*, TDP1 cell CPT 2%, HT1080-NT tox -4% and DT40 TDP1 no CPT -17%.
For O=C1C(C=Nc2ccc(F)cc2)=C(O)c2ccccc21 the results were HT1080 IDH1KD tx 0%, ALOX12 inh -20%, IL-1B inflam inh -16, TDP1 cell CPT 8%, HT1080-NT tox 14% and DT40 TDP1 no CPT -15%.
For COc1ccc(OC)c(C(=O)/C=C/c2cccnc2)c1 the results were HT1080 IDH1KD tx inconclusive, ALOX12 inh inconclusive, IL-1B inflam inh -98*, TDP1 cell CPT inconclusive, HT1080-NT tox 21µM* and DT40 TDP1 no CPT 12µM*.
For CCOc1ccc(N(CC(=O)N/N=C/c2ccc(OC(C)C)cc2)S(C)(=O)=O)cc1 the results were HT1080 IDH1KD tx 17%, ALOX12 inh inconclusive, IL-1B inflam inh -15, TDP1 cell CPT 12%, HT1080-NT tox -3% and DT40 TDP1 no CPT -22%.
`Cc1ccc(Oc2ccccc2NC(=O)c2ccncc2)cc1` gave ALOX12 inh 0%.
`O=C(Nc1cccc2ncccc12)c1cccc(Br)c1` gave HT1080 IDH1KD tx -1%, ALOX12 inh 6%, IL-1B inflam inh 10, TDP1 cell CPT -6%, HT1080-NT tox 3% and DT40 TDP1 no CPT -17%.
`CCN1CCN(C(=O)Cn2ncc3c4ccccc4n(Cc4ccccc4F)c3c2=O)CC1` gave ALOX12 inh -17%, TDP1 cell CPT 15µM* and DT40 TDP1 no CPT 18µM*.
Screening CC1c2cc3c(cc2CCN1CC(=O)Nc1ccc(S(=O)(=O)N2CCCC2)cc1)OCCCO3 (stereo not drawn) returned HT1080 IDH1KD tx -11%, ALOX12 inh 5%, IL-1B inflam inh -28, TDP1 cell CPT inconclusive, HT1080-NT tox -5% and DT40 TDP1 no CPT -25%.
For Cc1nc2n(c(=O)c1C)CN(CCN1CCOCC1)CN2c1cccc(C(F)(F)F)c1 the results were ALOX12 inh 8%.
CCCc1noc(-c2cn(C3CCN(C(=O)c4ccc5c(c4)OCO5)CC3)nn2)n1 was read as ALOX12 inh -5%.
Cc1nn(Cc2ccc(C(=O)NC(C)(C)C)o2)c(C)c1Br was read as HT1080 IDH1KD tx -14%, ALOX12 inh -29%, IL-1B inflam inh -20, TDP1 cell CPT 23µM*, HT1080-NT tox -10% and DT40 TDP1 no CPT 12µM*.
For O=c1c2ccccc2sn1-c1cccc(Cl)c1 the results were HT1080 IDH1KD tx inconclusive, ALOX12 inh inconclusive, IL-1B inflam inh -102*, TDP1 cell CPT 1.8µM*, HT1080-NT tox -16% and DT40 TDP1 no CPT 2.3µM*.
Screening c1nc(NCCN2CCOCC2)c2c3c(sc2n1)CCCCC3 returned HT1080 IDH1KD tx 6%, ALOX12 inh 12%, IL-1B inflam inh -3, TDP1 cell CPT -8%, HT1080-NT tox 1% and DT40 TDP1 no CPT -16%.
O=C(c1ccccc1F)N1CCc2n[nH]c(=O)n2CC1 was read as ALOX12 inh 37%.
